In PubChem BioAssay:

Experiment: small-molecule microarray binders of probe aDKK1, primary screen, biochemical, biotinylated probe, 635/667 nm fluorescence (AID 1099);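 note: score merges 667nm spot fluorescence with signal to noise across triplicate slides; reference of the scale not given here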
Settings: higher = more signal
`COc1ccc(O[C@H]2C=C[C@@H](c3ccccc3)O[C@@H]2CON=CC[C@@H]2C=C[C@H](OC(C)=O)[C@@H](COC(C)=O)O2)cc1` showed a composite z-score of -0.229. Work on `CO[C@H]1COC(=O)CC=C[C@@H](C)[C@H](NS(=O)(=O)c2ccc(C)cc2)COC(=O)CCC[C@@H]1C` yielded a composite z-score of -0.233. `CON=CC[C@@H]1C=C[C@H](OC(C)=O)[C@@H](COC(C)=O)O1` showed a composite z-score of -0.146. With `C=COC[C@@H]1CN2[C@@H](CC[C@@H](C)[C@@H]2c2ccc(Br)cc2)C(=O)O1` the composite z-score was -0.319. Work on `O=C1[C@H]2[C@H]3[C@H](O)[C@H](O)CC(=NOCc4ccccc4)[C@@H]3CC[C@H]2C(=O)N1Cc1ccc2c(c1)OCO2` yielded a composite z-score of -0.225. For `COC(=O)NCC=Cc1nc(CCCO)co1`, the composite z-score was -0.414. In the case of `CO[C@H]1COC(=O)CC=C[C@H](C)[C@@H](OC)COC(=O)[C@@H](C)COC(=O)CC=C[C@@H]1C`, the composite z-score is reported as -0.909. Work on `COC(=O)[C@@H]1CC[C@H](C)[C@@H](c2ccc(C)cc2)N1C(=O)c1ccc(C=NOC[C@@H](C)[C@H](OCc2ccccc2)C(C)C)cc1` yielded a composite z-score of 0.0975. For `COC(=O)CC=C[C@@H](C)[C@@H](C=NO[C@@H]1O[C@H](COC(C)=O)[C@@H](OC(C)=O)[C@H](OC(C)=O)[C@H]1OC(C)=O)NS(=O)(=O)c1ccc(C)cc1`, the composite z-score was -0.268. `CCOC(=O)[C@H](CC(C)C)NC(=O)CCC1CC(OC(=O)NCc2cccc3ccccc23)CC2(CCCC(COC(=O)NCCOc3ccccc3)O2)O1` (stereo partly specified) gave a composite z-score of -0.246. With `COc1cccc([C@H]2Oc3ccc(OC)cc3C(=NO[C@@H](C)c3cn([C@H](CO)Cc4ccccc4)nn3)[C@@H]2O)c1` the composite z-score was -0.268.
